Screening results: PubChem BioAssay, National Center for Advancing Translational Sciences (NCATS)
Shown are actives, neighbours in structure and some others; about 3.9% of the full set was active somewhere.
HT1080-NT tox: kills 2HG-producing HT-1080-NT fibrosarcoma cells; HT-1080-NT fibrosarcoma viability, CellTiter-Glo ATP luminescence, 48 h; Potency, µM (top dose mostly 46.1 µM), without a hit: at the top dose activity, negative = less viability, actives largely listed as cytotoxic; actives 1.6% (n = 360,000);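 further: NT is the 2HG producing partner of a matched IDH1 knockdown line; 0% = DMSO-treated cells and -100% = media-only wells without cells; nearly all actives have a fitted effect of over 55% in size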
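HT-1080-NT; 750 cells/well; 5% FBS RPMI; 48 h compound, 37 degrees C; CellTiter-Glo luminescence; curve fitting and curve-class assignment.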
HepG2 tox: HepG2 cytotoxicity, counter-screen for TGF-b inhibitors; HepG2 CAGA-GFP viability, ATP luminescence, 18 h; Potency, µM (titrated, usually from 46.1 µM), for the others: at the highest dose activity change, negative = cytotoxicity, actives largely listed as cytotoxic; actives 0.76% (n = 410,000)
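HepG2 CAGA-GFP cells (1000/well, DMEM with 1% FBS) received compound, then TGF-beta at 500 pg/mL final, and were incubated 18 hours at 37 degrees C. Viability was read by CellTiter-Glo luminescence. Media-only wells were set as complete cell-killing and DMSO as no toxicity.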
ATXN viability: viability counter-screen for ATXN expression inhibitors; AID 651635; S2 cells (HEK-293 line with an ATXN2-luciferase reporter) viability, CellTiter-Fluor protease fluorescence, 24 h; actives 0.49% (n = 400,000); Potency, µM (doses to about 56.7 µM), hits mostly cytotoxic; further: nearly all actives have a fitted effect of over 40% in size
TGFb inhibitor: blocks TGF-b signaling; actives 1.2% (n = 410,000); AID 588855; Potency, µM (titrated, usually from 46.1 µM), without a hit: top-dose activity, negative = inhibition, usual class: inhibitors; HepG2 CAGA-GFP TGF-b/SMAD3 reporter, GFP fluorescence, 18 h; TGF-beta stimulated, 500 pg/mL final; further: on the % scale 0 is the no-effect control and ±100 the full control effect; nearly all actives have a fitted effect of over 65% in size
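HEPG2 CAGA-GFP, 1000 cells/well; 2 h settle, 37 C; cpd via pin tool; TGF-b 500 pg/mL final; 18 h, 37 C; GFP imaging ex488/em500-530; %Activity normalised to -TGF-b and +DMSO controls; CRC fit, curve class.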
ATXN2 expr inh: inhibitors of ATXN2 expression. AID 1745845. HEK-293 ATXN2-luciferase reporter, luminescence, 24 h. Potency, µM (highest dose often 57 µM), inactives show at the highest dose activity change, negative = inhibition, usual class: inhibitors. actives 0.72% (n = 360,000); further: on the % scale 0 is the no-effect control and ±100 the full control effect; nearly all actives have a fitted effect of over 55% in size
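ATXN2-luciferase reporter cells (luciferase flanked by upstream and downstream ATXN2 gene portions) were treated 24 h at 37 °C with compounds at up to 57 uM. SteadyGlo luminescence gave expression; GF-AFC fluorescence gave viability.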
HT1080 IDH1KD tx: kills HT-1080 cells with IDH1 knockdown; HT-1080 IDH1 knockdown viability, ATP luminescence, 48 h; Potency, µM (doses to about 46.1 µM), without a hit: at the highest dose activity, negative = toxicity, most hits filed as cytotoxic; actives 2% (n = 360,000);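 further: 0% = DMSO wells and -100% = cell-free medium wells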
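% activity derives from luminescence (CellTiter-Glo), normalised to DMSO and no-cell wells. HT-1080-IDH1KD cells, 750/well, had 48 h compound exposure at 37 °C.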
Starred values were filed as active, the others as inactive; i = inactive; ? = inconclusive; · = no result shown; [ ] = another dose, or the depositor's remark. The call rests on the fitted dose curve; in most records, active means well fitted curve in the direction sought with a large enough effect; inconclusive means small, poorly fitted or top-dose-only effect, or another doubt; inactive means no such curve, though single readings can be large; an effect the other way counts as inactive or inconclusive. Potency means the concentration at half of the fitted maximal effect.

SMILES | HT1080-NT tox | HepG2 tox | ATXN viability | TGFb inhibitor | ATXN2 expr inh | HT1080 IDH1KD tx
CC1(C)C[C@H](O)[C@]2(CO)CC[C@]3(C)C(=CCC4[C@@]5(C)CC[C@H](O)C(C)(C)C5CC[C@]43C)[C@@H]2C1 (some centres not stated) | 5% | -20% | i | -3% | -1% | 1%
COc1ccc(NC(=S)N=Nc2c(O)[nH]c3ccccc23)cc1 | -19% | -22% | ? | 6.3µM* | · | -7%
CCCc1nc2c3ccccc3ccn2c1Cc1cccc(Cl)c1 | 26µM* | -38% | 35µM* | -73% | 2% | ?
CCN(CC)C(=S)NC(=O)Cc1ccccc1 | 10% | -1% | i | -2% | -8% | 8%
COc1cccc(-n2c(SCc3ccccc3C)nc3c([nH]c4ccccc43)c2=O)c1 | · | -29% | i | ? | 12% | ·
O=C(Cn1cnc([N+](=O)[O-])n1)N/N=C/c1ccc(O)cc1O | ? | -5% | i | 0% | -34% | 18µM*
O=C(O)C(=O)Nc1ncn[nH]1 | 7% | -77% | ? | ? | · | 7%
C[C@@H]1CC[C@@]2(OC1)O[C@H]1C[C@H]3[C@@H]4CC[C@H]5C[C@@H](O)CC[C@]5(C)[C@H]4CC(=O)[C@]3(C)[C@H]1[C@@H]2C | · | · | i[5.17 µM] | · | 8%[5.55 µM] | ·
O=S1(=O)N[C@H](Cc2ccccc2)COc2cc(N3CCC[C@@H]3CO)ccc21 | ? | · | i | · | 19% | 23µM*
CCN1CCCC1CN(Cc1cc2ccc(C)cc2[nH]c1=O)C(=S)Nc1cccc(OC)c1 (configuration not stated) | ? | -33% | i | -2% | -9% | 18µM*
Cc1c(CCOC(=O)c2ccc(N3CCOCC3)c([N+](=O)[O-])c2)sc[n+]1CC#N | 23µM* | -27% | ? | ? | ? | ?
CC(CC(=O)Nc1ccc2c(c1)c(=O)n(C)n2-c1ccccc1)c1ccccc1 (configuration not stated) | 3.7µM* | 2% | ? | -1% | 6% | 2.9µM*
CCC(C)Sc1cccc(-c2nc3ccc(C)cn3c2NCc2ccccc2)c1 (configuration not stated) | ? | 11µM* | ? | 10µM* | ? | ?
O=C(Nc1cccc(-c2nc3ccccc3[nH]2)c1)c1cccc(NC(=O)c2ccco2)c1 | ? | -111% | 32µM* | ? | ? | ?
COc1ccc(-n2c(-c3ccc(Cl)cc3)c[n+]3c2CCCCC3)cc1 | ? | -45% | ? | 0% | ? | ?
COc1ccc2oc(C(=O)OCC(=O)NCCc3ccccc3)c(C)c2c1 | 5% | 9% | i | 5% | 0% | 0%
Cc1cc(NC(=O)Nc2ccc(C)c(C)c2)no1 | 29µM* | -13% | i | -6% | 9% | -4%
CC(C)CN(Cc1cc(=O)oc2cc(-c3ccccc3)c(O)cc12)CC(C)C | 26µM* | -68% | i | ? | -10% | ?
CSc1nc2c([nH]1)c(=S)n(C)c(=O)n2C | 2% | -37% | i | 13µM* | -14% | -3%
COc1ccc(-c2cc(C(F)(F)F)nc(S(=O)(=O)CCCC(=O)Nc3cccnc3Cl)n2)cc1OC | ? | -2% | ? | ? | ? | 10µM*
COCCNC(=S)N/N=C(\C)c1ccc(-n2ccnc2)cc1 | ? | -22% | i | ? | 1% | 10µM*
COC(=O)[C@@]12C[C@@H](CC(=O)NCC34CC5CC(CC(C5)C3)C4)C(=O)N(Cc3ccco3)C1=CCC(C)(C)C2 | 21µM* | · | · | · | · | ?
Cc1cccc2c(N3CCCC3)nc(CNS(=O)(=O)c3ccc4ccccc4c3)nc12 | · | · | i | · | · | ·
COc1cc2c(cc1OC)CN(C(=O)c1ccc([N+](=O)[O-])o1)CC2 | 13µM* | -36% | i | 13µM* | -9% | ?
O=C(NC(c1ccc(Cl)cc1)c1cnccn1)C1CCN(Cc2ccc(Oc3ccccc3)cc2)CC1 (configuration not stated) | ? | -99% | ? | ? | ? | 16µM*
SMILES | HT1080-NT tox | HepG2 tox | ATXN viability | TGFb inhibitor | ATXN2 expr inh | HT1080 IDH1KD tx
O=C(CCn1cnc2onc(-c3ccc(F)cc3)c2c1=O)N1CCN(c2cccc(Cl)c2)CC1 | · | -21% | ? | -2% | -17% | ·
CCOC(=O)C(=O)NNc1ccc(Cl)cc1 | 3.7µM* | -7% | i | 0% | -29% | 4.1µM*
O=C(CCOc1ccccc1)N(Cc1cccnc1)c1nc2c(F)cccc2s1 | · | -99% | · | 16µM* | · | ·
OC[C@@H]1CN(Cc2ccc(-c3ccccc3)cc2)C[C@H](n2cnc3c(NCc4ccc(F)cc4)ncnc32)O1 | 18µM* | -16% | ? | ? | ? | ?
CC1CC2(C)Oc3ccccc3CC2C(C)C1CNCCCN(C)C (configuration not stated) | 5.8µM* | 13µM* | ? | ? | 14µM* | 6.5µM*
CC(C)=CCn1c2ccc(NC(=O)Nc3cccnc3)cc2c(=O)n1C | ? | 4% | i | -9% | 3% | 10%
O=C(CSc1nnc(COc2ccccc2)o1)c1ccccc1 | -1% | -6% | i | 5% | -3% | 21%
COc1ccc2c(C)nc(Nc3nc(C)cc(C)n3)nc2c1 | 0.45µM* | -4% | i | -20% | -13% | 0.89µM*
O=C(Nc1nnc(Cc2ccccc2)s1)C1CCN(C(=O)c2cccs2)CC1 | · | -15% | · | -23% | · | ·
COc1ccc(CNC(=O)CCc2c(C)nn(-c3ccc(N4CCCCC4)nn3)c2C)cc1 | · | -19% | · | -3% | · | ·
Cc1ccccc1NC(=O)c1c(NC(=O)c2ccccc2)sc2c1CCC2 | · | -1% | i | 1% | 15% | ·
CCc1ccc(NC(=O)CC2C(=O)N(c3cccc(C)c3)C(=O)N2CCC(C)C)cc1 (configuration not stated) | · | -24% | · | ? | · | ·
Cc1c(N2C(=O)/C(=C\c3ccccc3O)SC2=S)c(=O)n(-c2ccccc2)n1C | -6% | -51% | i | ? | -20% | 4%
COCC(=O)N1c2nc(C(C)C)nn2C2(CCCCC2)[C@@H]2CCCC[C@@H]21 | · | -1% | · | -29% | · | ·
O=C(Nc1ccc(Nc2ccncc2)cc1)c1ccc([N+](=O)[O-])cc1 | ? | 18µM* | ? | 18µM* | · | -2%
O=C(CNC(=O)C1CCCCC1)OCC(=O)c1ccc(C2CCCCC2)cc1 | · | -4% | · | 7% | · | ·
O=C(N/N=C/c1c[nH]c2ccccc12)c1cc(-c2cccc3ccccc23)n[nH]1 | ? | -24% | i | ? | -4% | 8.2µM*
